Source: PubChem BioAssay
Unmarked numbers belong to inactive results. No stated cut-off is given here; in the data, active means inhibition above about 28%; inactive means the rest.

molecular target: Single-stranded DNA-binding protein (Escherichia coli (strain K12)) (UniProt P0AGE0); test: E. coli SSB displacement from DNA, counter-screen for HCV NS3 helicase inhibitor project, biochemical, fluorescence polarization, NIH Clinical Collection (AID 743271); conditions: stronger effect = higher value, concentration not given here

Row | Structure (SMILES) | inhibition [%]
1 | CNNCc1ccc(C(=O)NC(C)C)cc1 | -0.1
2 | Nc1nc2c(ncn2CCC(CO)CO)c(=O)[nH]1 | -1.64
3 | O=C1CC2(CCCC2)CC(=O)N1CCNCC1COc2ccccc2O1 (stereo not drawn) | -4.33
4 | Cn1nnc2c(C(N)=O)ncn2c1=O | -0.87
5 | O=C1[C@H]2CCCC[C@H]2C(=O)N1CCCCN1CCN(c2nsc3ccccc23)CC1 | -2.41
6 | O=C(O)CCNC(=O)c1ccc(N=Nc2ccc(O)c(C(=O)O)c2)cc1 | 1.97
7 | CC(Oc1c(Cl)cccc1Cl)C1=NCCN1 (stereo not drawn) | -3.54
8 | CN1CCN(C2=Nc3cc(F)ccc3Cc3ccccc32)CC1 | 1.97
9 | COC(=O)C1=C(C)NC(C)=C(C(=O)OC(C)C)C1c1cccc2nonc12 (stereo not drawn) | 4.52
10 | CCOc1cc(N)c(Cl)cc1C(=O)NCC1CN(Cc2ccc(F)cc2)CCO1 (stereo not drawn) | 4.52
11 | O=c1c(-c2ccccc2)c1-c1ccccc1 | 1.44
12 | O=C1Nc2ccc(Cl)cc2[C@@](C#CC2CC2)(C(F)(F)F)O1 | 6.06
13 | Nc1nc(N)nc(-c2cc(Cl)ccc2Cl)n1 | 2.21
14 | OCCOCCN1CCN(C2=Nc3ccccc3Sc3ccccc32)CC1 | 1.44
15 | CC(=O)Nc1ccc(CC(=O)O)cc1 | -2.41
16 | O=c1[nH]cnc2c1ncn2[C@H]1CC[C@@H](CO)O1 | 0.67
17 | COC(=O)C1=C(C)NC(C)=C(C(=O)O[C@@H]2CCCN(Cc3ccccc3)C2)[C@@H]1c1cccc([N+](=O)[O-])c1 | 5.29
18 | Cc1c(O)cccc1C(=O)N[C@@H](CSc1ccccc1)[C@H](O)CN1C[C@H]2CCCC[C@H]2C[C@H]1C(=O)NC(C)(C)C | 2.98
19 | CCc1nn(CCCN2CCN(c3cccc(Cl)c3)CC2)c(=O)n1CCOc1ccccc1 | 3.75

Row | Structure (SMILES) | inhibition [%]
20 | Nc1[nH]c(=O)ncc1F | -1.64
21 | O=C1CCc2ccc(OCCCCN3CCN(c4cccc(Cl)c4Cl)CC3)cc2N1 | 4.52
22 | COc1cc(C(=O)NC2CCCNC2)cc(OC)c1OC (stereo not drawn) | 2.98
23 | COc1ccc(C(=O)NCc2ccc(OCCN(C)C)cc2)cc1OC | 2.98
24 | COCc1c(C(C)C)nc(C(C)C)c(/C=C/[C@@H](O)C[C@@H](O)CC(=O)O)c1-c1ccc(F)cc1 | -2.41
25 | CC(C)(C)C(O)/C=C/c1ccc2c(c1)OCO2 (stereo not drawn) | -2.76
26 | Cc1ccnc2c1NC(=O)c1cccnc1N2C1CC1 | -5.49
27 | CCOc1cc(CC(=O)N[C@@H](CC(C)C)c2ccccc2N2CCCCC2)ccc1C(=O)O | 2.21
28 | Nc1c2c(nc3c1CCC3)CCCC2 | 1.44
29 | CCOC(=O)OC(C)OC1=C(C(=O)Nc2ccccn2)N(C)S(=O)(=O)c2ccccc21 (stereo not drawn) | -0.39
30 | CN1CCN(c2c(F)cc3c(=O)c(C(=O)O)cn4c3c2SCC4)CC1 | -3.18
31 | Cc1nc2n(c(=O)c1CCN1CCC(c3noc4cc(F)ccc34)CC1)CCCC2 | 2.21
32 | O=C(O)/C=C/c1ccc(Cn2ccnc2)cc1 | -3.95
33 | O=C(NCCO[N+](=O)[O-])c1cccnc1 | 0.67
34 | Cc1nc2ccc(CN(C)c3ccc(C(=O)N[C@@H](CCC(=O)O)C(=O)O)s3)cc2c(=O)[nH]1 | 17.7
35 | CCCN1CCCC[C@H]1C(=O)Nc1c(C)cccc1C | -2.76
36 | COc1cc2c(cc1OC)C(=O)C(CC1CCN(Cc3ccccc3)CC1)C2 (stereo not drawn) | 1.44
37 | N#Cc1ccc(C(c2ccc(C#N)cc2)n2cncn2)cc1 | -1.64
38 | Cc1[nH]cnc1CN1CCc2c(c3ccccc3n2C)C1=O | -4.72
